CHX counter – counter-screen hit for Shiga toxin inhibitors, cycloheximide; cell reporter, cycloheximide protein synthesis inhibition counterscreen; 300,000 tested, 12% active; max response, %; in the data active means max response mostly above about 13%, no sharp cut-off; inactive means mostly below about 14%; further: read at 38.3 µM for the half of the compounds with a filed dose; 0% is about no effect
Pf growth 48h – P. falciparum growth inhibition at 48 hours (one generation). P. falciparum luciferase growth in erythrocytes, 48 h. 310,000 tested, 5.9% active. AID 504832. Potency, µM (highest dose often 28.7 µM), without a hit: at the top dose activity change, negative = inhibition, usual class: inhibitors; further: potency means the concentration at half of the fitted maximal effect; on the % scale 0 is the no-effect control and ±100 the full control effect
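Cell-based growth assay: transgenic P. falciparum expressing firefly luciferase, cultured in red cells within RPMI 1640 containing 0.5% w/v Albumax, 24 mM bicarbonate and gentamycin. A drop in luciferase activity indicates inhibition.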
Pf growth 96h – P. falciparum growth inhibition at 96 hour, primary screen for plastid delayed-death inhibitors | 320,000 tested, 6.9% active | Potency, µM (series often up to 28.7 µM), inactives show at the highest dose activity change, negative = inhibition, most hits filed as inhibitors | P. falciparum luciferase reporter growth, 96 h; further: potency means the concentration at half of the fitted maximal effect; on the % scale 0 is the no-effect control and ±100 the full control effect
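Infected RBCs, 2% Hct / 0.05% parasitemia final; luciferase-reporter P. falciparum; cpd 96 h, 37 C, 5% CO2; luciferase detection reagent; luminescence.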
AMA1 RON2 block – AMA1-RON2 (P. falciparum) interaction inhibition; AlphaScreen AMA1-biotinylated RON2 peptide binding; 360,000 tested, 0.2% active; Potency, µM (top dose mostly 58.2 µM), inactives show at the top dose activity change, negative = inhibition, usual class: inhibitors;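 further: potency means the concentration at half of the fitted maximal effect; 0% = vehicle wells and -100% = peptide control; nearly all actives have a fitted effect of over 45% in size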
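AMA1 (3D7) with his tag at 25 nM final met compounds first, then biotinylated RON2 peptide at 25 nM; detection used donor plus acceptor beads, 10 µg/mL apiece, read by AlphaScreen after 30 min at room temperature.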
SARS PLpro yeast – SARS-CoV PLP inhibition in yeast; Potency, µM (series often up to 32.9 µM), for inactives: at the highest dose activity, positive = growth rescue, most hits filed as activators; 330,000 tested, 0.19% active; S. cerevisiae expressing SARS-CoV PLpro, growth rescue; calls by dose curve; further: potency means the concentration at half of the fitted maximal effect; 0% is about no effect; nearly all actives have a fitted effect of over 55% in size
Shiga inhibitor – inhibitors of Shiga toxin in Vero cells. Vero cells, Shiga toxin protein synthesis inhibition reporter. inhibition, % at 38.7 µM. 290,000 tested, 9.2% active. AID 2315; in the data active means inhibition mostly above about 28%, no sharp cut-off; inactive means mostly below about 43%; further: 0% is about no effect
* hit, by the source's call; [ ] = dose if it differs, or a comment. The list is not random: actives were taken first. Their share in the collection is about 19%. Unless noted, the call rests on the fitted dose curve; in most records, active means well fitted curve in the direction sought with a large enough effect; inconclusive means small, poorly fitted or top-dose-only effect, or another doubt; inactive means no such curve, though single readings can be large; an effect the other way counts as inactive or inconclusive.

`Cc1[nH]n2c(=O)cc(Cc3ccccc3)nc2c1C#N` gave CHX counter -3, Pf growth 48h -7%, Pf growth 96h 10µM*, AMA1 RON2 block 0%, SARS PLpro yeast 1% and Shiga inhibitor 7.
`N=c1c2c(-c3ccccc3)c(-c3ccccc3)n(Cc3ccco3)c2ncn1CCCO` gave CHX counter -5, Pf growth 48h inconclusive, Pf growth 96h 13µM*, AMA1 RON2 block -26%, SARS PLpro yeast 0% and Shiga inhibitor -3.
For O=[N+]([O-])c1ccc(/C=N/Nc2ncc(Br)cn2)cc1 the results were CHX counter -3, Pf growth 48h 16%, Pf growth 96h inconclusive, AMA1 RON2 block 1%, SARS PLpro yeast 2% and Shiga inhibitor -7.
For Cc1sc[n+](CC(=O)c2ccc(Br)cc2)c1C the results were CHX counter 7, Pf growth 48h 13%, Pf growth 96h 8%, AMA1 RON2 block -7%, SARS PLpro yeast 8% and Shiga inhibitor -1.
`CCCCOc1ccc(C(=O)N(CC)CC(=O)NCc2cccs2)cc1` gave CHX counter 8, Pf growth 48h -6%, Pf growth 96h 2%, AMA1 RON2 block 25%, SARS PLpro yeast -2% and Shiga inhibitor 8.
Screening Cc1ccc(C(=O)Nc2ncc([N+](=O)[O-])s2)cc1 returned CHX counter -7, Pf growth 48h -26%, Pf growth 96h 360%, AMA1 RON2 block 12%, SARS PLpro yeast -24% and Shiga inhibitor -6.
For CCOc1cc(/C=N/Nc2cc(C)nc(-n3nc(C)cc3C)n2)ccc1O the results were CHX counter -1, Pf growth 48h 0.37µM*, Pf growth 96h 1.7µM*, AMA1 RON2 block 84%, SARS PLpro yeast 1% and Shiga inhibitor 1.
COc1ccc(CCNC(=O)c2ccc3nc(N4CCCCC4)sc3c2)cc1OC was read as CHX counter 22*, Pf growth 48h inconclusive, Pf growth 96h 8%, AMA1 RON2 block -9%, SARS PLpro yeast -9% and Shiga inhibitor 34*.
For CCC(NC(=S)NCc1ccc(F)cc1)c1ccc(C)cc1 (stereo not given) the results were CHX counter 1, Pf growth 48h 9.3µM*, Pf growth 96h 10µM*, AMA1 RON2 block 16%, SARS PLpro yeast inconclusive and Shiga inhibitor 35.
CCN(CC(=O)NCc1ccc(Cl)cc1)C(=O)C1CCN(S(=O)(=O)c2ccc(OC)c(OC)c2)CC1 was read as Pf growth 48h -4%, Pf growth 96h 0%, AMA1 RON2 block 42% and SARS PLpro yeast -2%.
For CCOC(=O)c1nn(-c2ccc(OCC)cc2)c2nc(-c3ccco3)c(C#N)c(=O)n12 the results were CHX counter -3, Pf growth 48h 12µM*, Pf growth 96h inconclusive, AMA1 RON2 block -7%, SARS PLpro yeast -1% and Shiga inhibitor -9.
For CCCC(=O)NC(c1ccccc1)c1c(O)ccc2ccccc12 (stereo not given) the results were CHX counter -2, Pf growth 48h 0%, Pf growth 96h 11%, AMA1 RON2 block 0%, SARS PLpro yeast 2% and Shiga inhibitor 17.
Screening COc1ccc(NC(=S)N2CCN(C/C=C/c3ccccc3)CC2)cc1OC returned CHX counter -3, Pf growth 48h -10%, Pf growth 96h inconclusive, AMA1 RON2 block -16%, SARS PLpro yeast -7% and Shiga inhibitor -5.
Screening CCOC(=O)c1nnn(CC(=O)Nc2cccc(Cl)c2C)c1C(=O)OCC returned CHX counter -5, Pf growth 96h 47%, AMA1 RON2 block -2%, SARS PLpro yeast 6% and Shiga inhibitor -15.
Cc1nc(N)nc(-c2ccccc2O)n1 was read as CHX counter 24*, Pf growth 48h 57%, AMA1 RON2 block 10%, SARS PLpro yeast -30% and Shiga inhibitor 47.
`O=C(CCN1C(=O)C2CC=CCC2C1=O)Nc1ccccc1Cl` (stereo not given) gave CHX counter 0, Pf growth 48h 5%, Pf growth 96h 21%, AMA1 RON2 block 4%, SARS PLpro yeast 1% and Shiga inhibitor -5.
For Cc1ccc(C(=O)CSc2nnc(N)s2)c(C)c1 the results were CHX counter 38*, Pf growth 48h 109%, Pf growth 96h -7%, AMA1 RON2 block 7%, SARS PLpro yeast -1% and Shiga inhibitor 78*.
For COc1ccc2oc(=O)c(C(=O)N3CCN(C(=O)c4ccco4)CC3)cc2c1 the results were CHX counter 6, Pf growth 48h 14%, Pf growth 96h inconclusive, AMA1 RON2 block -1%, SARS PLpro yeast -3% and Shiga inhibitor -8.
Screening COc1ccc(NC(=O)CSc2nccn2Cc2ccc(F)cc2)cc1 returned CHX counter 2, Pf growth 48h 3%, Pf growth 96h 13%, AMA1 RON2 block -10%, SARS PLpro yeast -5% and Shiga inhibitor 10.
For CN(CC(=O)Nc1ccccc1Br)C(=O)Cn1[nH]c(=O)c2ccccc2c1=O the results were Pf growth 48h 14%, Pf growth 96h -21%, AMA1 RON2 block 0% and SARS PLpro yeast 3%.
Screening O=C(Nc1ccc(Oc2cccc(C(F)(F)F)c2)nc1)c1ccccc1 returned CHX counter -3, Pf growth 48h 10µM*, Pf growth 96h 15µM*, AMA1 RON2 block -15%, SARS PLpro yeast -1% and Shiga inhibitor -2.
O=C(/C=C/c1cccc(F)c1)Nc1ccc(S(=O)(=O)N2CCOCC2)cc1 was read as AMA1 RON2 block -17% and SARS PLpro yeast -3%.
Screening COC(=O)c1ccccc1S(=O)(=O)N1CCC(C(=O)N2CCC2)CC1 returned Pf growth 48h 11%, Pf growth 96h -3%, AMA1 RON2 block -3% and SARS PLpro yeast -4%.
Cc1cccc2c1OCC/C2=N\NC(=O)COc1ccccc1Cl was read as CHX counter 21*, Pf growth 48h 310%, Pf growth 96h 87%, AMA1 RON2 block 3%, SARS PLpro yeast 7% and Shiga inhibitor 63*.
For COc1ccccc1CN1CC(C(=O)NCCc2ccccc2Cl)CCC1=O (stereo not given) the results were CHX counter 38*, Pf growth 48h 0%, Pf growth 96h 22%, AMA1 RON2 block 0%, SARS PLpro yeast -7% and Shiga inhibitor 59*.
For O=C(NCc1cccs1)c1ccc2ccccc2n1 the results were CHX counter 32*, Pf growth 48h 29%, Pf growth 96h 14%, AMA1 RON2 block 4%, SARS PLpro yeast -2% and Shiga inhibitor 73.
`Cc1cc(C)c(C(=O)/C=C/c2cccc3ccccc23)c(=O)[nH]1` gave CHX counter 0, Pf growth 48h inconclusive, Pf growth 96h inconclusive, AMA1 RON2 block -9%, SARS PLpro yeast 7% and Shiga inhibitor -12.
O=C(NC1CCCCC1)N1CCc2ccccc21 was read as CHX counter 28*, Pf growth 48h 105%, Pf growth 96h 5%, AMA1 RON2 block -10%, SARS PLpro yeast -2% and Shiga inhibitor 47*.
COc1ccc(C(=O)N/C(=C\c2cccc3ccccc23)C(=O)N2CCN(C)CC2)cc1OC was read as CHX counter 1, Pf growth 48h 5%, Pf growth 96h 9%, AMA1 RON2 block -6%, SARS PLpro yeast 0% and Shiga inhibitor 13.
Screening O=C(c1cccc(C(=O)N2CCN(c3ccccc3)CC2)c1)N1CCN(c2ccccc2)CC1 returned CHX counter -4, Pf growth 48h 13µM*, AMA1 RON2 block -11%, SARS PLpro yeast 4% and Shiga inhibitor 3.

Compound activity as filed in PubChem.
